From PubChem BioAssay
Six1-Eya2 inh: Six1/Eya2 interaction inhibition; 0.56% of 360,000 active; Q15475+O00167; activity change, % (no concentration beside the values); AlphaScreen GST-Six1/His-Eya2 binding, biochemical; stronger effect = lower value; AID 651725; in the data active means activity change below about -65%; inconclusive means mostly about -30% to -63%
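Six1/Eya2 binding was read as AlphaScreen signal after compounds were pinned into GST-Six1 plus His-tagged Eya2 (5X stock 250/500 nM) in pH 8.0 Tris/NaCl/TCEP buffer, beads added, then incubated 1 h, 37 C, dark.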
CtBP-E1A blk: blocks the CtBP interaction with E1A. AlphaScreen GST-E1A/His-CtBP binding, 1536-well; stronger effect = lower value. AID 651724. 0.49% of 340,000 active. activity change, % (no concentration beside the values); in the data active means activity change below about -65%; inconclusive means mostly about -30% to -63%
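Homogeneous bead-based format: GST-tagged E1A captured on glutathione donor beads, His-tagged CtBP on nickel acceptor beads; compounds precede bead addition by 2 h at 37 °C.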
JMJD2A Tudor inh: blocks the human JMJD2A Tudor domain; Potency, µM (highest dose often 114 µM), usual class: inhibitors; 4.4% of 390,000 active; AlphaScreen JMJD2A-Tudor / H3K4me3 peptide binding; AID 504339; O75164; further: nearly all actives have a fitted effect of over 50% in size
BAZ2B block: inhibitors of human BAZ2B bromodomain. Q9UIF8. AlphaScreen BAZ2B-H3K14Ac peptide displacement. Potency, µM (highest dose often 114 µM), actives largely listed as inhibitors. 4.4% of 360,000 active. AID 504333; further: nearly all actives have a fitted effect of over 60% in size
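Compounds, titrated to a top concentration of 110 uM, were incubated 30 min at room temperature with preformed BAZ2B/acetyl-K14 H3 peptide complex (50 nM each). Proximity signal was measured by AlphaScreen after 20 min with beads.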
G9a inh: blocks human histone lysine methyltransferase G9a; Q96KQ7; G9a H3K9 monomethylation, AlphaScreen, 2 h; Potency, µM (top dose mostly 102 µM), usual class: inhibitors; 8.8% of 350,000 active; further: nearly all actives have a fitted effect of over 75% in size
Target sequence (Q96KQ7 913-1193 limits assumed): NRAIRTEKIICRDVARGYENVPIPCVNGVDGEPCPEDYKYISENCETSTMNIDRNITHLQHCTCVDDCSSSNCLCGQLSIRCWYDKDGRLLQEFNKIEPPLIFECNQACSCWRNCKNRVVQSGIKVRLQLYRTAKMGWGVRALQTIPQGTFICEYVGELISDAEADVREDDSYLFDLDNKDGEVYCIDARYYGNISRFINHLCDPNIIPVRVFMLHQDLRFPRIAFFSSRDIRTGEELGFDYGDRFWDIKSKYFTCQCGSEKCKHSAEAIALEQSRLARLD
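Signal arises when biotinylated H3K9 peptide, once monomethylated, bridges streptavidin donor and antibody-captured acceptor beads. Enzyme at 20 nM was preincubated 15 min with test compounds; peptide 500 nM and SAM 20 uM then reacted for 2 h.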
HP1b binding inh: inhibitors of HP1-beta chromodomain binding to methylated histone tails; P83916; AlphaScreen HP1-beta / biotin-H3K9me3 peptide binding; Potency, µM (top dose mostly 114 µM), usual class: inhibitors; 0.56% of 390,000 active; AID 540317; further: nearly all actives have a fitted effect of over 70% in size
Target sequence (P83916 whole entry, looked up): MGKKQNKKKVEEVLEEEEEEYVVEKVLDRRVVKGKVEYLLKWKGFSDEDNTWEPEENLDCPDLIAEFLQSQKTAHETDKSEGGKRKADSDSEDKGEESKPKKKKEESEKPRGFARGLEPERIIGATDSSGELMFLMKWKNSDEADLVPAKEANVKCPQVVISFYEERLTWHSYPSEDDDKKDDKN
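AlphaScreen: HP1-beta (50 nM) preformed 30 min with biotin-H3(1-18)K9me3 peptide (50 nM) in PBS pH 7.4, 0.01% Tween-20. Compound added for 30 min at RT, then streptavidin donor/nickel chelate acceptor beads (10 ug/mL) for 30 min.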
Hits are given with their value; n = inactive; u = inconclusive; x = not tested or not shown; [ ] = another dose, or the depositor's remark. An excerpt weighted towards active compounds, which were near 10% of everything screened. Unless noted, the call rests on the fitted dose curve; in most records, active means well fitted inhibition curve with a large enough effect; inconclusive means small, poorly fitted or top-dose-only effect; inactive means no such curve, though single readings can be large or run the other way.

SMILES | Six1-Eya2 inh | CtBP-E1A blk | JMJD2A Tudor inh | BAZ2B block | G9a inh | HP1b binding inh
CCOc1ccc(C(C)=O)cc1COc1ccc(-c2nnco2)cc1 | n | n | n | 50µM | x | n
CCOC(=O)[C@]12CCCC=C1N(Cc1ccco1)C(=O)[C@H](CC(=O)NCc1cccc(C(F)(F)F)c1)C2 | n | n | x | x | x | x
Clc1ccc(-n2c(Cc3ccccc3)nnc2SCc2nc(-c3cccs3)no2)cc1 | x | x | n | n | n | n
CC[C@H](C)[C@@H](CO)NC(=O)[C@H]1O[C@@H](n2ccc(N)nc2=O)[C@H](O)[C@@H]1O | n | n | x | x | x | x
COc1cccc(C(=O)NCC(c2ccc3c(c2)OCO3)N2CCN(c3ccc(F)cc3)CC2)c1 (centres undefined) | u | n | u | n | 45µM | n
CCCc1cc(=O)oc2cc(OCC(=O)Nc3ccc(S(N)(=O)=O)cc3)ccc12 | n | x | n | 45µM | x | n
Cn1c2cc(S(C)=O)sc2c2cnn(Cc3cccc(O)c3)c(=O)c21 (centres undefined) | x | x | n | x | x | x
N#Cc1ccsc1NC(=O)COc1ccc(-c2nnco2)cc1 | u | u | n | n | 40µM | n
Cc1ccccc1-c1cc2nc(NCc3cccnc3)n(C)c(=O)c2s1 | n | n | x | x | x | x
CCN(CC)CCN(C(=O)CCOc1ccccc1)c1nc2ccc(F)cc2s1 | n | n | n | x | u | n
Cc1ccc(S(=O)(=O)N2CCN(c3nc(-c4ccc(C)s4)nc4ccccc34)CC2)cc1 | x | x | n | x | x | n
O=C(CC1SC(=O)N(c2ccccc2)C1=O)Nc1ccc(Cl)cc1 (centres undefined) | n | n | n | n | 44.7µM | n
Cc1ccc(C2(C)NC(=O)N(CC(=O)Nc3nc(-c4ccccn4)cs3)C2=O)cc1 (centres undefined) | -92 | u | 40µM | 79µM | n[0.501 µM] | 32µM
CCOc1ccc(NC(=O)CSc2nccn2-c2cccc(C)c2C)cc1 | x | x | u | u | n | n
CCOC(=O)c1c(C)[nH]c(C)c1C(=O)COc1ncnc2ccccc12 | n | n | 16µM | x | u | n
COc1ccc(OC)c(NC(=O)C2(C)CCN2C(=O)C2(c3ccccc3)CCCC2)c1 (centres undefined) | n | n | x | x | x | x
COc1ccc(N=Nc2ccc(O)c3ncccc23)cc1 | -86 | x | 22µM | 6.3µM | n | n
Cc1cnc(C(=O)OCC(=O)NC(=O)c2ccccc2)cn1 | n | n | n | u | 44.7µM | n
COc1ccc(-c2cc(CS(=O)(=O)c3ccccc3)on2)cc1 | n | n | n | n | n | n
CCN1CCN(C(=O)c2ccc(-c3nc4ccccc4s3)s2)CC1 | n | x | n | n | n | n
CC(C)c1ccccc1OCC(=O)Nc1cc(S(=O)(=O)N2CCOCC2)ccc1N1CCCC1 | n | n | u | n | 28µM | n
Cc1ccc(NC(=O)c2sc(-n3nc(C)c(Cc4ccc5c(c4)OCO5)c3C)nc2C)cc1Cl | x | x | n | n | n | x
CCOC(=O)N/N=C/c1ccc(N(CC)CC)cc1O | n | n | n | u | u | n
CCOc1cc(/C=C/C(=O)O)ccc1OCc1ccccc1 | n | n | n | x | n | n
CC(C)(C)OC(=O)N1Cc2ccccc2C[C@H]1C(=O)N1CCC[C@H]1C(=O)O | n | n | n | n | 18µM | n
SMILES | Six1-Eya2 inh | CtBP-E1A blk | JMJD2A Tudor inh | BAZ2B block | G9a inh | HP1b binding inh
CCCCCOC(=O)c1[nH]c2c(c1C)C(=O)C(C(=O)OC)C(C)C2 (centres undefined) | n | n | 14µM | n | u | n
CCOc1cc(N2CCOCC2)c(OCC)cc1NC(=O)CSc1ccccc1C(=O)O | n | n | n | 79µM | 7.9µM | n
N#Cc1c(-c2ccco2)cc(-c2cccnc2)nc1N | n | n | n | u | 35µM | n
O=C(NNc1ccccc1[N+](=O)[O-])Nc1cccc(Cl)c1 | n | x | u | 89µM | n | n
Cc1ccc2nc(/C(C#N)=C/c3ccc(-c4cccc([N+](=O)[O-])c4)o3)[nH]c2c1 | n | n | u | u | 7.9µM | n
COc1ccc(S(=O)(=O)N2CCN(Cc3ccccc3[N+](=O)[O-])CC2)cc1 | u | n | 3.16µM | x | x | u
O=C(COc1ccccc1)NC(NC(=S)Nc1ccccc1C(=O)O)C(Cl)(Cl)Cl (centres undefined) | n | n | 32µM | n | u | u
C/C(=N/NS(=O)(=O)c1cccc([N+](=O)[O-])c1)c1ccc2c(c1)OCO2 | n | n | n | n | 32µM | n
CC1=C(C#N)C(=O)OC(C)(C)C1 | n | n | n | n | 13µM | n
O=C(O)CSc1nnc(-c2ccc(S(=O)(=O)N3CCCC3)cc2)n1Cc1ccco1 | n | n | n | n | 56.2µM | n
COc1ccc2[nH]c3c(c2c1)CCN1C(=O)C(CC(=O)NCc2ccc(OC)c(OC)c2)C[C@H](C(=O)N2CCOCC2)[C@@]31C (some centres undefined) | n | n | n | x | x | n
CCC(=O)NC(=S)Nc1ccc(NC(=S)NC(=O)c2ccc(C)cc2)cc1 | n | n | n | n | u | n
COc1cc2c(cc1OC)C(Cc1ccc(O)cc1)N(C)CC2 (centres undefined) | n | n | n | n | 50µM | n
COc1cccc(N2CCN(C(=O)c3cc4c(=O)n(Cc5ccccc5)ccc4nc3C)CC2)c1 | n | n | n | n | n | n
O=[N+]([O-])c1ccccc1CN1CCN(c2ncccn2)CC1 | n | n | 18µM | 50µM | u | u
CCC(CC)COC(=O)C(C#N)c1nc2ccccc2nc1N1CCN(CC)CC1 (centres undefined) | n | n | u | 35µM | 45µM | n
COc1cccc(C(=O)NCCS(=O)(=O)N2CCCCC2)c1 | n | n | n | n | 11.2µM | n
NS(=O)(=O)c1ccc(N/N=C/c2cn(-c3ccccc3)nc2-c2cccs2)c([N+](=O)[O-])c1 | n | n | n | u | u | n
CCC(C)[C@H]1CNCCN1CC1(c2ccccc2)CC1 (some centres undefined) | n | x | n | n | n[2.33 µM] | n
Cc1ccc(S(=O)(=O)Nc2cc3c(cc2NCc2ccccc2)n(C)c(=O)n3C)c(C)c1 | x | x | u | 50µM | 11µM | n
NS(=O)(=O)c1ccc(CCNC(=O)C2CCN(c3ncnc4c3nc3n4CCCCC3)CC2)cc1 | n | x | n | n | n | n
